The values that follow come from publication PMC12548414.

Screen size: about 1,600 compounds; about 20 (1%) showed an effect of 50% or more. The sample holds strong results, similar compounds and a random draw of the others, so the mix is not that of the screen.

The assay has as its system T1, E. coli pLC1021 (luc-trpAt trans-translation reporter).
T1 construct: pLC1021 luc-trpAt reporter strain
The arrangement: species or system Escherichia coli pLC1021; luc-trpAt non-stop luciferase reporter; luminescence rises when trans-translation is inhibited; normalized to KKL-35 and DMSO. To be noted: reporter signal, KKL-35 = 100%; rise means trans-translation inhibition; 2 h, 20 µM. Here is the method:
The luciferase screen was performed as previously described ([16]). […] 48 µL of cells was transferred to white 96-well plates, and 2 µL DMSO or 20 µM compound, or 20 µM KKL-35 was added. Plates were sealed with adhesive film, vortexed gently to mix, and incubated at room temperature for 2 h. 50 µL Bright-Glo reagent (Promega, Madison, WI) was added to each well, and the plates were sealed with adhesive film, vortexed vigorously, and incubated for an additional 10 min at room temperature. Luminescence was measured at 560 nm using a SpectraMax i3 microplate reader and readings for each plate were normalized to the average of three KKL-35-treated wells (positive control) and three DMSO-treated wells (negative control) within the plate to correct for plate-to-plate and day-to-day variations. Results from at least two biological repeats were averaged, and GraphPad Prism was used to plot the data. We screened a library of 1,601 anti-tubercular small molecules for their ability to inhibit trans-translation using a luciferase reporter in Escherichia coli. In this luc-trpAt reporter, the firefly luciferase gene has a trpA transcriptional terminator before the stop codon, such that luciferase is translated from a non-stop mRNA ([16]). When trans-translation is active, the luciferase will be tagged and degraded, but when trans-translation is inhibited, active luciferase will accumulate, resulting in a luminescent signal when luciferin is added. Luciferase activity was measured after growth in the presence of compounds from the library at 20 µM, using the known trans-translation inhibitor KKL-35 as a positive control (Fig. 1A) ([16], [17]). Compounds with activity one standard deviation above the median were scored as positive (Fig. S1 and Table S1).
In the case of `Fc1cccc(Oc2cc(C3CCCNC3)nc(-c3ccncc3)n2)c1` (centres unmarked) [KKL-1670], the “% activation” value came out at 3%. As for `Cc1ccc(C(=O)Oc2ccc(Cl)c3cccnc23)cc1[N+](=O)[O-]` [KKL-1383], the figure is 0%; as for `COc1ccc(OC)c(NC(=O)Nc2ccc(Cl)c(C(F)(F)F)c2)c1` [KKL-1544], 0%.

Consider `COC(=O)c1cccc(NC(=S)NC[C@H]2C[C@@H]3CCN2C[C@@H]3c2cc(-c3ccc4ccccc4c3)nn2C)c1` [KKL-1596], for which the “% activation” value was 71%. Under `Cc1ccc(-n2cc(CNC(C)c3csc(C)n3)c(-c3cccc(C)c3)n2)cc1` (centres unmarked) [KKL-0500] stands 0%; under `Cc1sc2nc(C(C)C)n(C3CCN(C(=O)c4ccncc4)CC3)c(=O)c2c1C` [KKL-0464], 14%; under `CSCCC(=O)N1CCCC(C(=O)Nc2cccc(-c3cccc(C)c3)c2)C1` (centres unmarked) [KKL-0499], 0%. In the case of `CCn1cc(C(=O)O)c(=O)c2cc(F)c(N3CCNCC3)cc21` [KKL-0831], the “% activation” value is given as 56%.

With `CC(C)c1ccc(OCC(=O)NNC(=S)NC(=O)c2ccco2)c(Br)c1` [KKL-0743], the “% activation” value is listed as 24%. As for `O=C(Nc1nnc(-c2ccc(Cl)s2)o1)c1ccc(Cl)s1` [KKL-1762], the figure is 0%; as for `O=C(NCc1cc(Cl)cc(Cl)c1)c1c(C(F)(F)F)nc2ccccn12` [KKL-1807], 0%.

`COc1cc(CN(CCCn2ccnc2)Cc2ccc(C)s2)cc2c1OCO2` [KKL-0341]: the “% activation” value came to 9%.

With `CC(C)(C)c1cc(NCCCn2ccnc2)n2ncc(-c3ccc(Cl)cc3)c2n1` [KKL-1011], the “% activation” value is 9%. `c1ccc(-c2nc3c(c(N4CCN(Cc5cc6ccccc6[nH]5)CC4)n2)CCC3)cc1` [KKL-0483]: the “% activation” value was 0%.

In the case of `NC1CCc2nc(-c3ccncc3)nc(Nc3ccc(Cl)cc3)c2C1` (centres unmarked) [KKL-0326], the “% activation” value was determined as 797%. On to `COCc1nnc(NC(=O)c2nnn(-c3ccccc3F)c2C)s1` [KKL-0547], for which the “% activation” value is recorded as 0%.

For `CCCCc1ccc(C(=O)Nc2nccc3ccccc23)nc1` [KKL-1763], the “% activation” value is listed as 50%.

As for `CCc1ccc(C2CC(C(F)(F)F)n3ncc(C(=O)NCc4cccs4)c3N2)cc1` (centres unmarked) [KKL-1779], the “% activation” value is given as 0%. Regarding `Cc1ccc(CN(CCCn2ccnc2)Cc2cccc(Cl)c2Cl)o1` [KKL-1195], the “% activation” value was 17%. As for `O=C(CNCCN1CCOCC1)Nc1sc2c(c1C(=O)Nc1ccccc1)CCC2` [KKL-1074], the figure is 2%; as for `Cc1ccc(C(=O)NC[C@H]2C[C@@H]3CCN2C[C@@H]3c2cc(-c3ccc4ccccc4c3)nn2C)cc1` [KKL-0337], 0%; as for `O=C(COc1cccc(F)c1)Nc1nc(-c2ccccn2)cs1` [KKL-1787], 5%.

On to `N#Cc1cccc(-c2ccc(NCC3CCC(CN(C(=O)O)c4cccnn4)CC3)nc2)c1` (centres unmarked) [KKL-1855], for which the “% activation” value stood at 0%. On to `CCC(C)c1ccc(O)c(NC(=S)NC(=O)c2ccc(-c3ccc(Cl)cc3)o2)c1` (centres unmarked) [KKL-0745], for which the “% activation” value worked out at 0%. Take `O=C(C[n+]1nc(CNc2ccc(Cl)cc2)n2c1CCCCC2)c1ccc(Br)cc1` [KKL-1021]: the “% activation” value is 9%. Under `N#Cc1ncn(-c2ccc3nnc(C(F)(F)F)n3n2)n1` [KKL-1886] stands 0%. In the case of `CCC(C)c1ccc(O)c(NC(=S)NC(=O)c2cncc(Br)c2)c1` (centres unmarked) [KKL-0711], the “% activation” value stood at 3%.

As for `O=C(Nc1ccn(Cc2ccc(Cl)cc2)n1)c1ccc2c(c1)OCO2` [KKL-0566], the “% activation” value was 0%. Under `COc1cccc(O)c1CN1CCC(C(=O)Nc2ccc(-c3cccc(C)c3)cc2)CC1` [KKL-0508] stands 0%; under `CC(C)(C)c1ccc(C(=O)Nc2ccc(NC(=S)NC(=O)c3cccs3)cc2)cc1` [KKL-0310], 0%. As for `COC(=O)COc1ccc(NC(=O)c2ccccc2Br)cc1` [KKL-1572], the figure is 0%; as for `Cc1ccc2[nH]c3c(c2c1)CCCC3NCCCOc1ccc(F)cc1` (centres unmarked) [KKL-0771], 84%. As for `O=C(Nc1ccco1)N1CCN(Cc2cccs2)CC1` [KKL-1841], the figure is 1%.

With `O=C(CSc1ccccc1)Nc1ccc(-c2nc3ccccc3c(=O)o2)cc1` [KKL-0595], the “% activation” value was determined as 1%.

Consider `CCOC(=O)Cc1csc(NC(=O)c2c(O)c3ccccc3n(CCC(C)C)c2=O)n1` [KKL-1615], for which the “% activation” value stood at 75%. As for `COc1ccc(C(=O)NC(=S)Nc2ccc(N3CCCCC3)cc2)cc1OC` [KKL-1472], the figure is 0%. On to `Cc1ccccc1/C=C/c1ccc2cccc(O)c2n1` [KKL-0432], for which the “% activation” value turned out to be 11%. With `Cc1nn(-c2ccc(F)cc2)c2nc(O)c(CNCc3ccccc3F)cc12` [KKL-0342], the “% activation” value stood at 0%.

As to `Cc1ccc(Nc2c(-c3ccccn3)nc3ccc(C)cn23)cc1` [KKL-1199], the “% activation” value is recorded as 4%. As for `O=C(C=Cc1cccs1)N1CCN(Cc2ccc(Br)s2)CC1` [KKL-1861], the figure is 0%; as for `CCOC(=O)COc1ccc(C(=O)Nc2ccc(F)cc2)cc1` [KKL-0783], 0%. For the compound `CCn1ccnc1CN(C)Cc1cn(-c2ccc(C)cc2)nc1-c1ccc(F)cc1` [KKL-0657], the “% activation” value is 0%. Regarding `COc1ccccc1CN1CCCCC1C(=O)Nc1ccc(-n2cccn2)cc1` (centres unmarked) [KKL-0494], the “% activation” value is listed as 3%. Turning to `CN1CCN(c2ccc(NC(=S)NC(=O)c3ccc(-c4cccc(Cl)c4)o3)cc2)CC1` [KKL-0357], the “% activation” value is given as 18%.

With `Cc1ccccc1CN1CC[C@@H]2[C@H](C1)[C@@H](c1ccc(F)cc1)CN2C(=O)C(C)C` [KKL-1218], the “% activation” value is 2%. As for `CC(=O)NC(=S)NNC(=O)c1ccc(C)c(Br)c1` [KKL-0065], the figure is 186%; as for `COC(=O)COc1ccc2c(=O)c(-c3ccccc3Cl)c(C)oc2c1` [KKL-0748], 0%; as for `Fc1ccc(Nc2nc(-c3ccccn3)cs2)cc1` [KKL-0715], 18%.

Turning to `O=C(Nc1ccc(-c2nc3ccccc3c(=O)o2)cc1)c1ccccc1I` [KKL-1501], the “% activation” value is reported as 2%. Under `Cc1ccc(C2(O)CCN(CCNC(=O)c3oc4ccccc4c3C)CC2)cc1` [KKL-0340] stands 1%; under `O=C(Oc1c(Cl)cc(Cl)c2cccnc12)c1ccccc1[N+](=O)[O-]` [KKL-1418], 90%; under `CCCN=C1C(=O)c2ccccc2C(O)=C1N(C(C)=O)c1cccc(F)c1` [KKL-0978], 0%. Consider `CC1CN(c2ccc([N+](=O)[O-])cc2)CCN1C(=O)c1cccc(Br)c1` (centres unmarked) [KKL-1355], for which the “% activation” value turned out to be 0%.
